Assay outcomes deposited in PubChem BioAssay by National Center for Advancing Translational Sciences (NCATS).
This is a sample that favours compounds with a hit; in the whole collection about 7.4% have one here.
FLuc counter: inhibits or activates purified firefly luciferase, miR-21 counter-screen; P08659; purified FLuc, Km substrates, luminescence inhibition; Potency, µM (top dose mostly 57.5 µM), inactives show at the top dose activity change, negative = inhibition, usual class: inhibitors; 6.9% of 360,000 active;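 further: plate controls were vehicle for no effect and reference inhibitor for full effect; nearly all actives have a fitted effect of over 55% in size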
Target sequence (P08659 whole entry, looked up): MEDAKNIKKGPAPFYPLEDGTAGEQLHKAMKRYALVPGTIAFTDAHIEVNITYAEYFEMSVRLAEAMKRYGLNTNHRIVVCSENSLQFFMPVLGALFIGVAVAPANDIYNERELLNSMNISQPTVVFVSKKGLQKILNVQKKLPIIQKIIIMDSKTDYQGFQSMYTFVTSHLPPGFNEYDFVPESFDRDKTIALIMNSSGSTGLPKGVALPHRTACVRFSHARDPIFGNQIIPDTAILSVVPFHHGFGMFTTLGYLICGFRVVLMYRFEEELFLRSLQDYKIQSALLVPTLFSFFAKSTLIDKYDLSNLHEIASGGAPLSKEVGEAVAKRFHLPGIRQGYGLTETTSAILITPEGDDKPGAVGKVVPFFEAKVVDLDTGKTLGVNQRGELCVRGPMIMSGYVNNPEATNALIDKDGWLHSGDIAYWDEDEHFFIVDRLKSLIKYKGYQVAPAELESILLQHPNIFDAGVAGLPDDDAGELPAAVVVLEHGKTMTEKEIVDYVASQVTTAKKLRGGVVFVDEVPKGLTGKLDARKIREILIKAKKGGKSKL
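Purified P. pyralis luciferase (10nM final) with 10uM D-luciferin and 10uM ATP (Km levels) in 50mM Tris acetate pH 7.5, 10mM Mg acetate, 0.01% Tween-20, 0.05% BSA; qHTS 6-point titration, ~60 µM downward; luminescence read.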
SMN2 splice enh: enhancers of SMN2 splice variant expression; HEK293 SMN2-luciferase splicing reporter, luminescence, 30-36 h; Potency, µM (series often up to 46.1 µM), for the others: at the top dose activity change, positive = activation, most hits filed as activators; 2.8% of 210,000 active; further: % of control where 0% means no effect; nearly all actives have a fitted effect of over 55% in size
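HEK293 cells carry an SMN2 […]–luciferase reporter in which exon 7 inclusion puts luciferase in frame. Cells were plated 10-12 h before compound addition, then incubated 30-36 h at 37C. ONE-Glo luminescence was read; sodium butyrate at 4.5 mM final served as control.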
ELG1 genotoxic: induces genotoxicity in HEK293T cells with luciferase-tagged ELG1 | 1.3% of 330,000 active | HEK293T ELG1-luciferase reporter, luminescence, 16 h | Potency, µM (highest dose often 46 µM), for inactives: at the top dose activity change, positive = activation, actives largely listed as activators; further: % of control where 0% means no effect; nearly all actives have a fitted effect of over 60% in size
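Luminescence read-out: rising ELG1-luciferase signal, reflecting elevated ELG1 protein under genetic stress, flags genotoxic compounds. Cells were treated for 16 hr at 37 °C before ONE-Glo detection.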
Rab9 promoter act: activators of Rab9 promoter. Huh7 Rab9 promoter-luciferase reporter, luminescence, 24 h. Potency, µM (top dose mostly 9.22 µM), for the others: at the top dose activation, negative = inhibition, most hits filed as activators. 2.8% of 320,000 active; further: % of control where 0% means no effect; nearly all actives have a fitted effect of over 60% in size
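Steps: seed 1500 Huh7 Rab9-luc cells per well, rest 2 h at 37 °C; add compound in DMSO; incubate 24 h; add luciferase reagent, 10 min ambient; read luminescence.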
NPC1 prom act: activates the NPC1 promoter; AID 485313; 2.4% of 320,000 active; Potency, µM (doses to about 9.22 µM), without a hit: top-dose activation, hits mostly activators; Huh7 NPC1 promoter luciferase reporter, 24 h; further: % of control where 0% means no effect; nearly all actives have a fitted effect of over 60% in size
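Huh7 cells stably carrying NPC1 promoter–luciferase, plated in Opti-MEM with 10% FBS for 2 h, were exposed to compound in DMSO for 24 h at 37 °C; luciferase reagent was added for 10 min and luminescence read.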
Numbers without * were called inactive; ? = inconclusive; . = no result shown; [ ] = dose if it differs, or a comment. The call rests on the fitted dose curve; in most records, active means well fitted curve in the direction sought with a large enough effect; inconclusive means small, poorly fitted or top-dose-only effect, or another doubt; inactive means no such curve, though single readings can be large; an effect the other way counts as inactive or inconclusive. Potency means the concentration at half of the fitted maximal effect.

SMILES | FLuc counter | SMN2 splice enh | ELG1 genotoxic | Rab9 promoter act | NPC1 prom act
COc1cc(/C=N/Nc2cccc3cccnc23)cc(OC)c1O | 2.69µM* | ? | 6.1% | ? | -2.0%
Cc1ccc(Cl)cc1N1CCN(C(=O)c2ccc3c(c2)N(Cc2ccccc2F)C(=O)c2ccccc2S3=O)CC1 (stereo not given) | -0.3% | -6.9% | . | . | .
Cc1nc2cc(C(=O)OCC(=O)Nc3ccc(C#N)cc3)ccc2n1-c1ccccc1 | -12.5% | 25.3% | 1.2% | -2.5% | -4.7%
CC(C)CCn1cnc2c(oc3nc4c(cc32)CCCC4)c1=O | 1.69µM* | . | ? | 0.447µM* | 0.501µM*
O=C(N/N=C/c1ccc(-c2ccccc2)o1)c1ccccc1O | 5.36µM* | . | 0.2% | 18.6% | 11.0%
Nc1nc(-c2ccccc2)cs1 | ? | 11.5% | ? | 29.3% | 20.5%
COc1cccc(CC(=O)OCC(=O)N(C)CC(=O)Nc2ccccc2Cl)c1 | 1.9% | . | 1.8% | -1.1% | 0.0%
O=C(Nc1nc(-c2ccc(Cl)cc2)cs1)C1=COCCO1 | 23.9µM* | . | 6.9% | 16.4% | ?
CNS(=O)(=O)c1cccc(C(=O)OCC(=O)Nc2ccc(-c3nc4ccc(C)cc4s3)cc2)c1 | 4.78µM* | 1.12µM* | 0.731µM* | ? | 0.501µM*
Cc1c(/C=N\NC(=O)C2COc3ccccc3O2)c2ccccc2n1C (stereo not given) | ? | 15.4% | 15.0% | -27.4% | -9.1%
O=c1c(C=NCCN2CCNCC2)c(-c2ccccc2)[nH]n1-c1ccc([N+](=O)[O-])cc1 | ? | . | 12.5% | ? | ?
CCCCOC(=O)/C(C#N)=C/c1ccc(-c2ccc(Br)cc2)o1 | -18.7% | 3.3% | . | . | .
CC(C(=O)NCc1ccccc1Cl)n1ccc2cc(S(=O)(=O)N3CCCCC3)ccc21 (stereo not given) | -1.8% | . | . | . | .
COc1ccccc1NC(=O)Nc1cc(F)ccc1F | 23.9µM* | 5.5% | 2.8% | 1.6% | 11.4%
COc1ccc(N2C(=O)CC(c3ccc(OC(C)C)cc3)C2=O)cc1 (stereo not given) | -0.9% | -10.3% | -1.7% | 0.3% | -0.4%
CCCc1ccc(C(=O)O/N=C(\N)c2ccccn2)cc1 | 0.0675µM* | . | 0.411µM* | -22.2% | -20.4%
Cc1ccc(C)n1-c1ccc(NC(=O)c2ccccc2)cc1 | 8.49µM* | 11.2µM* | ? | ? | 28.1%
Clc1ccc(/C=N/NC2=Nc3cccc4cccc2c34)cc1 | 1.69µM* | 11.2µM* | ? | 0.631µM* | 0.631µM*
Cc1ccccc1NS(=O)(=O)c1ccc2c3c(cccc13)C(=O)N2C | 1.5% | . | 20.6µM* | 0.0% | -5.1%
Nc1[nH]n(-c2ccccc2)c(=O)c1N=Nc1ccccc1 | 5.36µM* | . | 20.6µM* | 3.55µM* | 2.51µM*
O=C(NCCc1ccc(Cl)cc1)c1ccc2nc[nH]c2c1 | ? | 26.4% | 2.3% | 21.5% | 16.9%
COc1cc(/C=N/NC(=O)Cc2csc(N3CCOCC3)n2)cc(OC)c1O | 15.1µM* | 5.9% | 0.0% | 0.0% | 0.2%
CCn1c(CSc2nc3ccccc3s2)nc2ccccc21 | 23.9µM* | -34.4% | 3.2% | 1.3% | 1.2%
Cc1ccccc1N(C)S(=O)(=O)c1nnc(NC(=O)c2ccccc2F)s1 | 6.01µM* | . | -3.7% | 0.5% | -3.9%
c1ccc(Nc2cccc(Nc3ccccc3)n2)cc1 | 19µM* | -22.3% | ? | ? | 16.9%
SMILES | FLuc counter | SMN2 splice enh | ELG1 genotoxic | Rab9 promoter act | NPC1 prom act
COc1ccc(C(=O)NCCc2csc(-c3ccc(Cl)cc3)n2)cc1 | 12µM* | . | . | . | .
COc1ccc(-c2ccc(CNCc3ccccn3)o2)cc1Cl | ? | . | 8.2% | -2.9% | -3.6%
COc1ccc(/C(N)=N/OC(=O)Cc2ccccc2OC)cc1 | ? | -10.1% | 1.6% | 0.5% | 14.6%
CC1=CN2C(=N)/C(=C/c3ccc([N+](=O)[O-])o3)C(=O)N=C2S1 | 13.5µM* | -38.6% | -14.2% | -54.1% | -29.6%
COc1cc(OC)cc(-c2cc3ccc(OC)cc3cn2)c1 | 0.269µM* | . | ? | ? | ?
COc1ccccc1OCCn1c(=O)sc2ccccc21 | ? | -24.6% | ? | -1.6%[1.84 µM] | 0.2%
COc1ccccc1C(=O)NC1=NC(c2ccc(Br)cc2)CC(=O)N1 (stereo not given) | 4.78µM* | 11.2µM* | . | . | .
CC(C)(C)c1ccc(CNc2ccc([N+](=O)[O-])cn2)cc1 | 12µM* | ? | ? | ? | 26.1%
